Results published in ChEMBL document CHEMBL3988442, “University of Dundee, Small-Polar-MMV Screening Library” (2021).
Out of some 48,000 compounds screened, about 13,000 (27%) showed an effect of 50% or more. The list shows a part of the results.

The compounds below were run on Wolbachia pipientis (assay: Anti-Wolbachia Cell-Based Screen). Details: 5 µM.
Type: functional
Set-up: scale not given: in the data most compounds retested in dose-response had high values

Row | Compound | Percent Effect [%]
1 | O=C1Nc2ccccc2CN(C/C=C/c2ccccc2)C12CCNC2 (stereo not given) | 116.1
2 | CC(Cn1cccn1)NC(=O)Nc1ccc(N2CCCCC2)nc1 (stereo not given) | -23.5
3 | CC(C)Cn1cncc1CNC1CCSCC1 | 2.151
4 | COc1ccc2[nH]c(C[C@@H]3C[C@@H](C(C)C)[C@H](CN(C)C)C=C3C)nc2c1 | -3.029
5 | COCC(=O)N1Cc2nccn2CC(COc2cccnc2)C1 (stereo not given) | 115.8
6 | CN(C)C[C@@H]1CCC[C@@H]2CN(c3cccnc3)C[C@@H]21.O=C(O)C(F)(F)F | 5.573
7 | O=C1CC(NS(=O)(=O)N2CCOCC2)CN1Cc1ccc(F)cc1 (stereo not given) | -0.715
8 | CCc1n[nH]c(C2CN(C(=O)c3cnc[nH]3)CCO2)n1 (stereo not given) | -7.128
9 | COc1ccc(C2CCN(C(=O)c3ncccc3OC(C)C)C2)cc1 (stereo not given) | 4.794
10 | O=C1OCCC1N1CCN(c2ccccn2)CC1 (stereo not given) | 0.5958
11 | CCN(Cc1noc(C)n1)C(=O)C(c1cccc(C)c1)N(C)C (stereo not given) | 1.236
12 | Cc1ccc(CN2CCCC3(CCCC(=O)N3)C2)s1.O=C(O)C(F)(F)F (stereo not given) | -10.23
13 | CN(C)C(=O)CN1CCC2(COCc3cnc(-c4ccccc4)nc32)C1 (stereo not given) | 100.5
14 | Cc1cc(CN2CCCC(Cn3cncn3)C2)on1 (stereo not given) | 123.2
15 | CNC(=O)c1ccc(=O)n(Cc2csc(C(C)(C)C)n2)c1 | 14.6
16 | CCc1nc(CN2CCCN(C(=O)c3cc(C)on3)CC2)cs1 | -3.396
17 | Cc1cc(C(=O)NC2(C#N)CCSCC2)n(C)n1 | -9.689
18 | COc1ccc(CN2CCc3nnc(COCCN(C)C)n3CC2)cc1.O=C(O)C(F)(F)F.O=C(O)C(F)(F)F | 131
19 | CCN(CC)C(=O)CN1CCCC(c2nc(C)c3c(n2)N(C)CCC3)C1 (stereo not given) | 160
20 | Cc1ccsc1C(Cc1ccccc1)NC(=O)CNC(=O)C1CC1 (stereo not given) | -6.693
21 | CN(C)C(=O)N1CC2(CCN(S(=O)(=O)C3CC3)CC2)c2ccccc21 | -5.03
22 | c1ccc(Oc2cc(CNCC3CNc4ccnn4C3)ccn2)cc1 (stereo not given) | 3.776
23 | CN(C)CCN(C)C(=O)c1cn(CC2CCCCC2)nn1 | 101.9
24 | CCc1ccc(S(=O)(=O)N2CC[C@@](O)(CCOC)[C@H](C)C2)cc1 | -34.1
25 | CC(c1nc(C(C)(C)C)no1)N1CCC(N2CCCC2)CC1 (stereo not given) | -1.947
26 | Cc1ccc(CC(=O)NCC(O)c2cc(Cl)cc(Cl)c2)cn1 (stereo not given) | 3.357
27 | CN(C)CC(=O)N1CCC2(CCN(Cc3ccccn3)C2=O)C1 (stereo not given) | -12.92

Row | Compound | Percent Effect [%]
28 | COCCC(=O)NCc1ccc(-c2ccccc2C(=O)O)cn1 | 105.5
29 | Cn1c(=O)c2c(n3ncnc13)NC(=O)CC2c1ccc(F)cc1 (stereo not given) | 107.2
30 | COc1ccc(Cl)cc1NCC(=O)NCc1cccnc1OC | 108
31 | CCN1CC2(CC1=O)CN(Cc1cnn(C)c1)CCN(C(C)=O)C2.O=C(O)C(F)(F)F (stereo not given) | 1.894
32 | COc1cc(NC(=O)c2cccc(N(C)C)c2)cc(OC)c1 | 6.421
33 | O=C(c1n[nH]c(=O)c2ccccc12)N1CCC(O)(CN2CCOCC2)C1 (stereo not given) | 88.42
34 | CNC(=O)CN(C)S(=O)(=O)c1c(Br)cc2[nH]c(=O)oc2c1Cl | -6.435
35 | CN(CCC(F)(F)F)Cc1nc2ccccc2c(=O)[nH]1 | -3.599
36 | CN(C(=O)c1ccc[nH]1)C1CC(=O)N(Cc2ccccc2)C1=O (stereo not given) | -8.622
37 | Cc1cnn(CC2CCCN2C(=O)c2ccc(F)cc2Cl)c1 (stereo not given) | 118
38 | CCC(NC(=O)c1ccc(COC)o1)c1nc(C(F)(F)F)cs1 (stereo not given) | -11.95
39 | Cc1cc(N2CCN(C3CCSCC3)CC2)n2nc(C)c(C)c2n1 | -17.53
40 | Cc1cc(CNC(=O)COc2ccccc2F)c(C)o1 | 7.15
41 | O=C(CCn1cncn1)NCC1CCS(=O)(=O)C1 (stereo not given) | 0.07359
42 | O=C(C1CC1)N1CCC(C(=O)N2CCC(c3ccc(F)cc3)C2)CC1 (stereo not given) | -1.259
43 | Cn1nc(Cn2cccn2)c2c1CN(C1CCOCC1)C2.O=C(O)C(F)(F)F | 2.859
44 | CC(O)C1CCN(c2cc(Cl)ccc2C#N)CC1 (stereo not given) | -3.342
45 | Cc1ccc(CN2CCc3ncnc(-c4ccncc4)c3CC2)o1.O=C(O)C(F)(F)F.O=C(O)C(F)(F)F | 96.83
46 | CN1C(=O)CC[C@@H]2[C@H]1CCN2S(=O)(=O)c1cccs1 | -22.4
47 | O=C(O)C(F)(F)F.O=C(c1ccoc1)N1CCOC2(COCCN(CC3CC3)C2)C1 (stereo not given) | 89.02
48 | Cc1cc(C)c2c(C(=O)N(C)C)cc(-c3cnc(N)nc3)nc2c1 | -4.473
49 | O=C(Nc1cccnc1)C1Cc2nc(-c3ccsc3)sc2N1CC1CC1.O=C(O)C(F)(F)F (stereo not given) | 52.78
50 | Cn1ccnc1CC1CCCN(C(=O)Cc2ccccc2)C1 (stereo not given) | 107.6
51 | COc1cccc(CC(=O)N2CC[C@@H](OC)[C@@H]2Cc2cccnc2)c1.O=C(O)C(F)(F)F | 137.5
52 | O=C(Cc1cccc(F)c1)NCCCNC(=O)c1cccc(O)c1 | 95
53 | O=C(O)C(F)(F)F.O=C(O)C(F)(F)F.c1nc2n(c1CN1CCCCC1)CCN(C1CCOC1)CC2 (stereo not given) | 7.057
54 | O=C1CCC(c2ccccc2)(c2ccccc2)CN1CCO | -6.27

Row | Compound | Percent Effect [%]
55 | FC1(F)CCN(Cc2ccncc2)CC12CCN(c1cnccn1)C2.O=C(O)C(F)(F)F.O=C(O)C(F)(F)F.O=C(O)C(F)(F)F (stereo not given) | 91.26
56 | CCOCCNc1nc(-c2ccncc2)nc2c1CCNCC2 | 0.459
57 | CC(C)c1nnc(NC(=O)c2cccc(OCC(F)(F)F)n2)[nH]1 | -13.63
58 | Cn1cc(C(=O)N2CC[C@@H]3[C@@H]2CCN3c2ccccn2)cn1 | -3.073
59 | CC(C)N1CCCC(CN(C)c2ccc(Cn3ccnc3)cn2)C1 (stereo not given) | -1.53
60 | Cn1cncc1CN1CCC2(CC1)CCN2c1ncccn1 | 0.5048
61 | Cc1cc(C)c(C(=O)N2CCOC(c3cccs3)C2)c(=O)[nH]1 (stereo not given) | -5.418
62 | CC(C)NC(=O)N1CCC2(CC1)NC(=O)[C@H]1CN(C(=O)N(C)C)C[C@H]12 | -13.82
63 | O=C(CCc1nccs1)N1CCCC(n2cccn2)C1 (stereo not given) | 73.36
64 | COc1ccc(S(=O)(=O)NC(=O)C(C)OC)c(OC)c1 (stereo not given) | 36.91
65 | COCCCN1CC2(CCN(C(=O)c3ccc(=O)n(C)c3)CC2)CC1=O | 118.9
66 | CCc1nnc2n1CCN(Cc1csc(-c3ccccc3)n1)C2 | -8.809
67 | CN(C)c1nc2c(c(N3CCCC4(CC3)CNC(=O)O4)n1)CCCC2 (stereo not given) | 98.47
68 | CCN(C)C[C@@H]1CN(Cc2cccc(Cl)c2)C[C@@H]1CO | -21.33
69 | Cc1cc(=O)n(C)cc1NC(=O)NCc1cccc(F)c1 | 28.52
70 | CC(C)CC(=O)N1CC[C@@H]2[C@H](CC1)N(Cc1cccnc1)CCS2(=O)=O.O=C(O)C(F)(F)F.O=C(O)C(F)(F)F | 108.2
71 | NC(=O)C1CN(C(=O)Nc2ccccc2-c2cccs2)CCO1 (stereo not given) | -5.73
72 | O=S(=O)(c1ccc(F)cc1)n1cc(Cl)cn1 | 120.8
73 | CCc1nc(C2CCCN(C(=O)c3cccc4cn[nH]c34)C2)no1 (stereo not given) | -7.145
74 | Fc1cccc(N2CCOC3(CCCN(c4cnccn4)C3)C2)c1 (stereo not given) | 11.27
75 | CN(C)CCCn1ccnc1C1CCN(c2cccc(C(=O)O)n2)CC1 | -0.5716
76 | CN(Cc1noc(C2CC2)n1)C1CCN(Cc2ccncc2)C1 (stereo not given) | -0.4709
77 | CCOc1ncnc2c1CCN(Cc1cccs1)CC2.O=C(O)C(F)(F)F | -4.6
78 | Fc1ccc(-c2cc(NCCC3CCOC3)n3nccc3n2)cc1 (stereo not given) | 40.16
79 | Cc1nocc1C(=O)N1CCCC2(CCN(c3ccsc3)C2=O)C1 (stereo not given) | 2.801
80 | CN(CC(=O)NCc1ccccn1)C1CCCN(c2cccnn2)C1 (stereo not given) | 106.6
81 | CN1CCN(c2ncnc3c2CCN(C(=O)c2cccn2C)CC3)CC1 | 1.463

Row | Compound | Percent Effect [%]
82 | CN1CCOC(C(=O)Nc2nnc(Cc3ccc(F)cc3)[nH]2)C1 (stereo not given) | -0.8523
83 | N#Cc1cccc(S(=O)(=O)Nc2c(F)cccc2N2CCCC2)c1 | -6.503
84 | CCCN1CCc2[nH]cnc2C12CCN(C(=O)CCn1cccn1)CC2 | -44.41
85 | Cc1ccc(C)c(CC(=O)NC2CCCS(=O)(=O)C2)c1 (stereo not given) | -8.397
86 | COc1cc(CNc2cc(-c3ccoc3C)nn2CCO)ccc1F | 9.115
87 | Fc1ccc(-c2ccc(CNC3CCc4ncnn4C3)o2)cc1 (stereo not given) | -0.7899
88 | O=C(NCCNc1ncccn1)c1ccc(OCc2ccccc2)nc1 | -6.041
89 | O=C(c1n[nH]c2c1CCC2)N1CCCC1c1nc(-c2ccccc2)no1 (stereo not given) | 8.692
90 | Cc1nc(CN2CCOCC3(CCCN(c4cnccn4)C3)C2)cs1.O=C(O)C(F)(F)F (stereo not given) | -4.433
91 | COc1ccc(Br)cc1CC(=O)N1CCCC1 | 26.87
92 | O=C1CC2(CCN(CC3CCOC3)CC2)CN1Cc1cc(F)cc(F)c1 (stereo not given) | 4.353
93 | Cl.O=C1C(NCc2ccc3c(c2)CCO3)CCN1Cc1ccccc1 (stereo not given) | -4.636
94 | Cc1cc(C)n(CC2CCCCN2CCCS(N)(=O)=O)n1 (stereo not given) | 6.399
95 | CN(C)CC1CSCCCN1S(=O)(=O)c1ccc(C(F)(F)F)cc1 (stereo not given) | 1.872
96 | Cc1nc(CN(C)C2CCN(Cc3ccc4c(c3)CCC4)C2)no1 (stereo not given) | 94.75
97 | O=C(C1CCCO1)N1CCC(n2cc(-c3ccc(F)cc3)nn2)CC1 (stereo not given) | -2.259
98 | CCC(CC)c1cc(C(=O)N2CCCC(n3cncn3)C2)on1 (stereo not given) | -3.018
99 | CC(CS(C)(=O)=O)N(C(=O)c1ccc(Cl)s1)C1CC1 (stereo not given) | -8.906
100 | CC(=O)NCc1nc(Cc2cccc(Cl)c2)nn1C1CCN(C)CC1 | 14.05
101 | CSCC(C)(O)CNc1cccc(F)c1C(C)=O (stereo not given) | 5.644
102 | CC(C)c1nc(CN(C)C(=O)c2cn3ccsc3n2)cs1 | 97.44
103 | Cc1ncsc1C(=O)N1CCCC(c2noc(C(C)C)n2)C1 (stereo not given) | -0.9065
104 | NC(=O)c1cncc(N2CCN(Cc3ccc(F)cc3Cl)CC2)n1 | -6.115
105 | COc1ccc(-c2nonc2N)cc1 | 116.2
